Bioassay records as filed in PubChem.
In the library only some 2.8% were active in any assay of this set; here they are far more common.
SENP8 block-1 = human SENP8 protease inhibitors, primary screen, biochemical, fluorescence, Nedd8 protein substrate, uHTS; inhibition, % at 20 µM; recombinant SENP8; 360,000 compounds, 0.64% hits; in the data active = inhibition mostly above about 40%, no sharp cut-off; inactive = mostly below about 27%
SENP8 block-2 = SENP8 protease inhibitors, primary screen, biochemical, luminescence; Sentrin-specific protease 8 (Homo sapiens), Q96LD8; purified SENP8, Z-RLRGG-aminoluciferin cleavage; inhibition, % at 10 µM; 330,000 compounds, 1.2% hits; AID 2540, 2010; in the data active = inhibition above about 50%
SENP7 inh = SENP7 protease inhibitors, primary screen, biochemical, luminescence, uHTS | Sentrin-specific protease 7 (Homo sapiens), Q9BQF6 | recombinant SENP7, Z-RLRGG-aminoluciferin luminescence, 40 min | inhibition, % at 5 µM | 330,000 compounds, 1.5% hits;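 active = inhibition above about 50% at the single test dose, limit read from the data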;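 also: plate controls were DMSO with enzyme for no effect and no enzyme buffer wells for full effect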
Target sequence (Q9BQF6 706-1050 limits assumed): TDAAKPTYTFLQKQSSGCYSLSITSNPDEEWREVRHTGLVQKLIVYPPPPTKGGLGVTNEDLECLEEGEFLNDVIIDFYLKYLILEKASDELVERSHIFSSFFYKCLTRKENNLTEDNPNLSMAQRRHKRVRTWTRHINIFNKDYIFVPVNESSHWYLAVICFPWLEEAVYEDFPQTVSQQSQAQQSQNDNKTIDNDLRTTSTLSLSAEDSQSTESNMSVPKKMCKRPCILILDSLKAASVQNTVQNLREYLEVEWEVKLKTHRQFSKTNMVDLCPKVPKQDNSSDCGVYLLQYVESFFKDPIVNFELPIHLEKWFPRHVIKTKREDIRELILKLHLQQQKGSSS
SENP6 inh = SENP6 protease inhibitors, primary screen, biochemical, luminescence, uHTS; Sentrin-specific protease 6 (Homo sapiens), Q9GZR1; Recombinant SENP6 catalytic domain, aminoluciferin luminescence; inhibition, % at 10 µM; 330,000 compounds, 1.8% hits; AID 2599, 2010;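 active = inhibition above about 50% at the single tested dose, limit read from the data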;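 also: plate controls were DMSO wells with enzyme for no effect and DMSO wells lacking enzyme for full effect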
HSP90 inh = HSP90 inhibitors, primary screen, cell lysate, luminescence; 290,000 compounds, 0.91% hits; AID 1789, 2009; inhibition, % at 5.6 µM; Rabbit reticulocyte lysate, luciferase refolding luminescence, 3 h;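 active = inhibition above the screen-wide mean plus 3 SD, computed separately per campaign, cut at about 16% in these data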;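 also: 0% = DMSO wells and 100% = 60 µM geldanamycin wells; inhibitors lower the luminescence because luciferase stays unfolded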
Platelet DG rel = inhibitors of platelet dense granule secretion, primary screen, cell-based, MLPCN, human platelets | inhibition, %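 (compounds screened at 7.5 µM in platelet-rich plasma)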 | 300,000 compounds, 0.22% hits | human platelet-rich plasma, SFLLRN dense granule ATP release, luminescence | AID 1663, 2009;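 active = mean replicate score, as percent of positive control, at or above 50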
SENP8 confirm = SENP8 protease inhibitors, retest, confirmation, biochemical, luminescence, single concentration. AID 488912, 2010. 6,200 compounds, 40% hits. inhibition, % at 12.5 µM. shares compounds with SENP7 inh. Recombinant SENP8, Z-RLRGG-aminoluciferin luminescence, 60 min;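 active = mean inhibition across replicates above about 50%, limit read from the data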
SENP6 confirm = SENP6 protease inhibitors, confirmation, biochemical, luminescence, single concentration; shares compounds with SENP7 inh; recombinant SENP6, Z-RLRGG-aminoluciferin luminescence; inhibition, % at 12.5 µM; 6,200 compounds, 58% hits
SENP7 conf = SENP7 protease inhibitors, retest, confirmation, biochemical, luminescence, single concentration | recombinant SENP7, Z-RLRGG-aminoluciferin luminescence, 40 min | inhibition, % at 12.5 µM | 6,200 compounds, 69% hits | shares compounds with SENP7 inh
Casp3 select = caspase-3 protease inhibitors, confirmation, selectivity assay for SENP inhibitor project, biochemical, single concentration | inhibition, % at 12.5 µM | 6,200 compounds, 60% hits | AID 488918, 2010 | shares compounds with SENP7 inh | purified caspase-3, Z-DEVD-aminoluciferin luminescence, 60 min;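 active = mean inhibition above about 50%, limit read from the data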;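 also: plate controls were enzyme with DMSO for no effect and wells without caspase-3 for full effect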
Target sequence (P42574 28-227 limits assumed): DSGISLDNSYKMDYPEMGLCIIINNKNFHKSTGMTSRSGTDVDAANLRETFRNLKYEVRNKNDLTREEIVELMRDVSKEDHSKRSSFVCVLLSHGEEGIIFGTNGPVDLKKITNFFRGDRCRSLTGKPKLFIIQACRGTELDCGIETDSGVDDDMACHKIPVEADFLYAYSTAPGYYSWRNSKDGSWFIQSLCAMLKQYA
Luc interf = interferes with luciferase luminescence in SENP counter-screen. shares compounds with SENP7 inh. Pre-incubated SENP8/Z-RLRGG-aminoluciferin, luciferase luminescence interference. inhibition, % at 12.5 µM. 6,200 compounds, 39% hits. AID 488919;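 active = mean inhibition above about 50% when retested at one dose, limit read from the data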;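 also: plate controls were DMSO wells with completed reaction for no effect and substrate without enzyme for full effect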
* marks the source's active call; other numbers are inactive results; nt = no result given.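 The calls were made as follows, unless noted: active = mean inhibition above about 50% in the one-dose retest (limit read from the data); inactive = the rest.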

SMILES	SENP8 block-1	SENP8 block-2	SENP7 inh	SENP6 inh	HSP90 inh	Platelet DG rel	SENP8 confirm	SENP6 confirm	SENP7 conf	Casp3 select	Luc interf
CNC(=O)C1CCC(=O)N1Cc1c[nH]c2ccccc12 (stereo not given)	9	nt	nt	nt	nt	nt	nt	nt	nt	nt	nt
Cc1cc(=O)n2[nH]c(-c3ccccc3)cc2n1	-74	-12	6	12	2	0	nt	nt	nt	nt	nt
CCCCNC(=S)N/N=C/c1cccc(OCC)c1O	-424	8	2	11	-4	8	nt	nt	nt	nt	nt
Cn1nnc(-c2ccc(OCc3ccccc3F)cc2)n1	8	91*	98*	97*	-2	30	11	94*	101*	79*	22
CC1CCC2C(=O)N(c3ccc(NC4CCCCC4)c([N+](=O)[O-])c3)C(=O)C2C1 (stereo not given)	24	1	2	-7	0	-7	nt	nt	nt	nt	nt
Cc1cc(N2CCCCC2)n2nc(C)c(-c3ccccc3)c2n1	-462	7	5	-6	-2	-4	nt	nt	nt	nt	nt
CC1=NN(C(N)=S)C(=O)C1N=Nc1ccc(F)cc1 (stereo not given)	18	79*	80*	88*	-1	2	32	38	40	54*	5
CCOCC(=O)Nc1cc(C(=O)Nc2cc(C)cc(C)c2)ccc1Cl	nt	79*	93*	-32	-10	14	83*	54*	90*	89*	47
O=C(Nc1nccs1)c1ccc(-c2ccccc2Cl)o1	-76	62*	70*	79*	-4	1	66*	69*	-7	23	25
CCN(c1ccccc1)S(=O)(=O)c1ccc(Cl)c(NC(=O)CN2C(=O)NC3(CCCC3)C2=O)c1	13	-12	-9	0	1	-1	nt	nt	nt	nt	nt
O=C(Nc1ccc2nsnc2c1)c1ccc2c(c1)OCO2	-275	65*	78*	67*	-4	nt	37	57*	88*	80*	46
Fc1cc(F)c2nc(N3CCCCC3)sc2c1	10	61*	75*	36	-2	-2	11	75*	95*	72*	20
O=C(O)CC(c1ccc(F)cc1F)N1Cc2ccccc2C1=O (stereo not given)	28	-5	1	-17	-3	0	nt	nt	nt	nt	nt
COc1cc(/C=C/C(=O)O)cc2c1OCCO2	12	3	4	-3	-2	-4	nt	nt	nt	nt	nt
O=C(Nc1nc2ccsc2c(=O)s1)c1ccc(F)cc1	-83	94*	100*	96*	5	0	37	93*	47	56*	18
CC(=O)Nc1ccc(N=NC2C(=O)N(C(N)=S)N=C2C)cc1 (stereo not given)	28	61*	63*	70*	-2	nt	64*	64*	90*	90*	25
Oc1c(Br)cc(Br)cc1C=Nc1ccc2[nH]ncc2c1	-322	32	28	56*	5	-9	0	12	-5	5	3
CCOc1ccc(C(=O)Nc2nc(C)c(C(=O)OC)s2)cc1	-113	43	92*	54*	7	22	31	30	36	50	12
Cn1cccc1C(=O)C(=O)Nc1cc(Cl)cc(Cl)c1	24	67*	94*	73*	-4	7	35	53*	88*	58*	-1
O=C(COC(=O)c1ccc[n+]([O-])c1)Nc1cc([N+](=O)[O-])ccc1Cl	-4	-1	4	3	nt	nt	nt	nt	nt	nt	nt
O=C(Nc1ncc(Cc2ccccc2)s1)c1cccs1	-49	40	58*	53*	13	9	57*	57*	83*	37	53*
CCC(=O)c1ccc(O)cc1	8	-5	-4	-8	4	3	nt	nt	nt	nt	nt
CCN(CC(=O)Nc1ccc(OC)cc1)CC(=O)Nc1sc2c(c1C(=O)OC)CCCC2	-212	5	1	2	nt	nt	nt	nt	nt	nt	nt
O=C(CCc1ccc(Oc2cc([N+](=O)[O-])cc([N+](=O)[O-])c2)cc1)N1CCCCC1	24	-9	-1	-11	3	-4	nt	nt	nt	nt	nt
O=C(CC(Nc1ccc(Cl)cc1)C(=O)O)c1ccccc1 (stereo not given)	-108	77*	81*	92*	-3	4	42	86*	78*	67*	35
SMILES	SENP8 block-1	SENP8 block-2	SENP7 inh	SENP6 inh	HSP90 inh	Platelet DG rel	SENP8 confirm	SENP6 confirm	SENP7 conf	Casp3 select	Luc interf
COc1ccc(Cl)cc1S(=O)(=O)NCCCn1ccnc1	17	-4	0	53*	-2	-1	2	-3	-2	-3	-4
O=C(CNc1ccc2ccccc2c1)N/N=C/c1ccc([N+](=O)[O-])o1	-173	7	12	54*	7	9	-14	16	-2	-6	-9
CCOc1cc(N2CCOCC2)c(OCC)cc1NC(=O)C(C)C	14	-7	2	8	1	-1	nt	nt	nt	nt	nt
COc1cccc2c1OCC/C2=N\NC(=O)C(C)Oc1ccc([N+](=O)[O-])cc1 (stereo not given)	15	0	-3	-3	-6	-1	nt	nt	nt	nt	nt
Cc1ccccc1CN1C[C@H]2CON(C)[C@H]2C[C@H]1c1cccc(Br)c1	4	nt	nt	nt	nt	nt	nt	nt	nt	nt	nt
COc1ccc(CONc2ncnc3nonc23)cc1[N+](=O)[O-]	11	55*	46	70*	-1	4	2	50*	83*	70*	62*
CCN(CC)S(=O)(=O)c1cc(NC(=O)c2cc([N+](=O)[O-])ccc2N2CCOCC2)ccc1C	13	3	5	-2	2	21	nt	nt	nt	nt	nt
CCOc1ccc2[nH]cc(-c3csc(N)n3)c2c1	-25	-3	0	19	0	1	nt	nt	nt	nt	nt
